In PubChem BioAssay (EPA / NIEHS) one finds outcome data, which are given here for 15 compounds.

Molecules are shown by their SMILES. Activity calls are given as the source filed them. Rule for the calls: active = hit-call score of the fitted dose curve at least 0.9, where 1 is the maximum; inactive = score below 0.9.

The assay deals with Hepatocyte nuclear factor 3-beta (Homo sapiens) (UniProt Q9Y261). As to the kind of experiment: ATG_FoxA2_CIS: Attagene CIS-FACTORIAL HepG2 Assay for human Forkhead box A2 (FOXA2) (AID 2282942). The note with it: HepG2 cis-reporter transcription factor activity, 24 h; actives raise or lower the signal. The gist of the method: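 Transient MRTU transfection of HepG2 liver cells; 24 h treatment; total RNA → oligo(dT) RT → PCR → FAM primer extension → HpaI cut → CE. Bidirectional fit vs DMSO.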
Hepatocyte nuclear factor 3-beta (Homo sapiens), sequence (Q9Y261 whole entry, looked up): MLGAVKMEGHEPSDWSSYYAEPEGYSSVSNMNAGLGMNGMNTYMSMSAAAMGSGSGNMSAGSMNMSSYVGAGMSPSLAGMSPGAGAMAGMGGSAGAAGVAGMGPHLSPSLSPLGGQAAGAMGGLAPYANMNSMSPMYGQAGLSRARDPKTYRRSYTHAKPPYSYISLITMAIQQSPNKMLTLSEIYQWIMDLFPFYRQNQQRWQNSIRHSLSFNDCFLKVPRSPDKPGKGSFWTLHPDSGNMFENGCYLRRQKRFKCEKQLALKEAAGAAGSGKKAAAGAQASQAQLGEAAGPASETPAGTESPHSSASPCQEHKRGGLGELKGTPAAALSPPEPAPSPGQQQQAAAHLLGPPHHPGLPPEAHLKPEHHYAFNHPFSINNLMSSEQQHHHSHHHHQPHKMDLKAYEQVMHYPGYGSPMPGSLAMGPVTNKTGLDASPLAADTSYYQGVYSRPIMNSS
In the case of `CCOCCOCCOCC`, the compound was called inactive.

Turning to `C=C1C[C@]23C[C@@]1(O)CC[C@H]2[C@@]12C=C[C@H](O)[C@@](C)(C(=O)O1)[C@H]2[C@@H]3C(=O)O`, the compound was called inactive. To `OCc1cccc(Oc2ccccc2)c1` belongs “inactive”; to `C=CCN(CC=C)CC=C`, “inactive”. To `CC(C)(N=C=O)c1cccc(C(C)(C)N=C=O)c1` belongs “inactive”.

Consider `C[Si]1(C)O[Si](C)(C)O[Si](C)(C)O1`, for which the result was inactive.

Turning to `CCOc1ccccc1O`, the call was inactive.

Take `Cc1cc(=O)oc2cc(N(C)C)ccc12`: the result was inactive. `CCCCOCC`: the compound was classed as inactive. Consider `C1CCCCC1`, for which the result was inactive.

Take `CC1=CC[C@@]23C[C@@H]1C(C)(C)[C@@H]2CC[C@H]3C`: the compound was called inactive. Under `O=C1NC2NC(=O)NC2N1` (stereo not given) stands “inactive”; under `Nc1ccc(NCCO)c([N+](=O)[O-])c1`, “inactive”.

Take `CC(C)(CO)[C@@H](O)C(=O)NCCC(=O)O`: the compound was called inactive. For the compound `C[Si](C)(C)O[Si](C)(C)C`, the result was inactive.
